Laboratory results taken from article PMC7862700, “An all-to-all approach to the identification of sequence-specific readers for epigenetic DNA modifications on cytosine”.

What was measured:
Test in all cases: DAPPL (digital affinity profiling via proximity ligation, sequencing); 10 mM Tris-HCl pH 7.5, 50 mM NaCl, 1 mM DTT, 4% glycerol, room temperature, 30 min; GST-TFs on glutathione beads, 16-mer random dsDNA library, 0.1% formaldehyde crosslink after washing; high values mean tight binding
Settings in all cases: protein: recombinant; tags: N-terminal GST; dsDNA, one strand shown
[1] = target: T1, ELK1 (Homo sapiens, UniProt P19419 1-428)
T1 sequence: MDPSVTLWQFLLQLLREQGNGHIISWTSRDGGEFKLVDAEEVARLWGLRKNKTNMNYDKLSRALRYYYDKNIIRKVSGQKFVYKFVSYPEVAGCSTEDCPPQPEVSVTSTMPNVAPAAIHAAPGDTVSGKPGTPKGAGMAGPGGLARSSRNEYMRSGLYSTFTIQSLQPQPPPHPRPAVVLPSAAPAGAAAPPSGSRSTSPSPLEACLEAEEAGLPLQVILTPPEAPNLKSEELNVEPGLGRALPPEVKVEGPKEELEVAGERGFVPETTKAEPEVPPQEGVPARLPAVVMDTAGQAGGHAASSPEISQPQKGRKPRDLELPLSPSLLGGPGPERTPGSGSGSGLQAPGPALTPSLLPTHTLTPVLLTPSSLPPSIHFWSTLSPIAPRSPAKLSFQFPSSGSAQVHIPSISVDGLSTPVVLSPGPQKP
Summary of the method: (§1)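 A tag-only sample was pooled with DNA-barcoded human transcription factors that had been expressed in yeast as GST fusions and captured on glutathione beads. The pools were incubated for 30 min at room temperature with 200 nmole of a random double-stranded 16-mer DNA library in Tris/NaCl/DTT/glycerol buffer, then washed, crosslinked with 0.1% formaldehyde, proximity-ligated (BsaI/T4 ligase, 1 h, 37 °C), PCR-amplified and sequenced on an Illumina NextSeq500. Binding signal is each hexamer's read frequency for a factor divided by its frequency for the tag-only sample.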

[2] = target: T2, GABPA (Homo sapiens, UniProt Q06546 1-454)
T2 sequence: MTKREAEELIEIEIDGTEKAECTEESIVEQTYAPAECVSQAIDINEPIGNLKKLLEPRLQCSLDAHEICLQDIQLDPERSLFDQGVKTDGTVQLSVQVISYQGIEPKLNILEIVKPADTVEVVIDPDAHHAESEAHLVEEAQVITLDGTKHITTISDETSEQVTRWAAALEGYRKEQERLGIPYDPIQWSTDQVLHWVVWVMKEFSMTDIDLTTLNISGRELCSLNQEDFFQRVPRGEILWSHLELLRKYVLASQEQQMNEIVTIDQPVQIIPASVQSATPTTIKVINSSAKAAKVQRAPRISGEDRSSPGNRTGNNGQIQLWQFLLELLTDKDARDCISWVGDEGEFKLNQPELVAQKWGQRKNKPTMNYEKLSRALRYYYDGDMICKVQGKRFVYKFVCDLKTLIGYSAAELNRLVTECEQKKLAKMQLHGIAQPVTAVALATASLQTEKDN
Summary of the method: as §1

[3] = target: T3, ERG (Homo sapiens, UniProt P11308 1-479)
T3 sequence: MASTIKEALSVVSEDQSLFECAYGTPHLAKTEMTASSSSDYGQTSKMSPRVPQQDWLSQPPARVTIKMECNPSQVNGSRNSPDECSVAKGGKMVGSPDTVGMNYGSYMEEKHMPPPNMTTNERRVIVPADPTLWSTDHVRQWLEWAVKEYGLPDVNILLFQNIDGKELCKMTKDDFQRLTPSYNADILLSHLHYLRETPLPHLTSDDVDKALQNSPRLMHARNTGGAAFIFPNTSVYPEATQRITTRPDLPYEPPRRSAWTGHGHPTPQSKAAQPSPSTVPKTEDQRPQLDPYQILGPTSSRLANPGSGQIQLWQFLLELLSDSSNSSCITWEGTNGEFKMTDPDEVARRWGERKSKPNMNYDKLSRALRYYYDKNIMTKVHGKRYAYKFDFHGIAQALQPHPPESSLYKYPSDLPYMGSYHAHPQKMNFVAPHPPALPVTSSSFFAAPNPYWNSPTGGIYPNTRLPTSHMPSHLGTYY
Summary of the method: as §1

[4] = target: ELF1 (Homo sapiens, UniProt P32519 1-619)
ELF1, sequence (P32519 whole entry): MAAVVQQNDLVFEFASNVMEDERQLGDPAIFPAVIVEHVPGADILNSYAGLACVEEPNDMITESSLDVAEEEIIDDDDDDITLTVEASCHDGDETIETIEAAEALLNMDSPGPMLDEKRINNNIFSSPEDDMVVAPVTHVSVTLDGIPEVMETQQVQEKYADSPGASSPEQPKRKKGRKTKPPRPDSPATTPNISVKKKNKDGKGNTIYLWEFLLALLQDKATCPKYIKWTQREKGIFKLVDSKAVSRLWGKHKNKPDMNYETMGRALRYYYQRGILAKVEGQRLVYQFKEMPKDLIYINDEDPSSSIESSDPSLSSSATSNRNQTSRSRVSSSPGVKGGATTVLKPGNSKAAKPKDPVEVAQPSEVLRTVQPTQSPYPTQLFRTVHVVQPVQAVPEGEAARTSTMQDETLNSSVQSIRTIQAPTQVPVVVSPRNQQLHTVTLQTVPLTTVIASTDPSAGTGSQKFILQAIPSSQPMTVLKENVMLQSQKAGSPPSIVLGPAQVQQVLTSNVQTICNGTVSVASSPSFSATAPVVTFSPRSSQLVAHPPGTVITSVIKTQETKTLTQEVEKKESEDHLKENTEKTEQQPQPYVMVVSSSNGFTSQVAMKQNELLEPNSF
Summary of the method: as §1

[5] = target: T4, EHF (Homo sapiens, UniProt Q9NZC4 1-300)
T4 sequence: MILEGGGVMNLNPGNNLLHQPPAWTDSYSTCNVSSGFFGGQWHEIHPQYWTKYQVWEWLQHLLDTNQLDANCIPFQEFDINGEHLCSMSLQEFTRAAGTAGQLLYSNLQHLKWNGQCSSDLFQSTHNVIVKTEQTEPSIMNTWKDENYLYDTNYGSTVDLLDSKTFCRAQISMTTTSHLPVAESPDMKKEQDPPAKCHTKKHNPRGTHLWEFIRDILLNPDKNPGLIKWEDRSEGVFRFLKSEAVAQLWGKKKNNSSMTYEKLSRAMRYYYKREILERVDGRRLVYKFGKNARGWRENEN
Summary of the method: as §1

[6] = target: T5, FEV (Homo sapiens, UniProt Q99581 1-238)
T5 sequence: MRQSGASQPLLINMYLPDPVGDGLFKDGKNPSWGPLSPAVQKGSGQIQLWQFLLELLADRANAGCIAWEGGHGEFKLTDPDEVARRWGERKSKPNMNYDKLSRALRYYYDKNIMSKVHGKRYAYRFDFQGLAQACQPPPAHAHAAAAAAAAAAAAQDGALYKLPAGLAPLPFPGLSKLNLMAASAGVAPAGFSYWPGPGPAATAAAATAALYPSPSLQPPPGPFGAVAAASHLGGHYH
Summary of the method: as §1

[7] = target: ETV5 (Homo sapiens, UniProt P41161 1-510)
ETV5, sequence (P41161 whole entry): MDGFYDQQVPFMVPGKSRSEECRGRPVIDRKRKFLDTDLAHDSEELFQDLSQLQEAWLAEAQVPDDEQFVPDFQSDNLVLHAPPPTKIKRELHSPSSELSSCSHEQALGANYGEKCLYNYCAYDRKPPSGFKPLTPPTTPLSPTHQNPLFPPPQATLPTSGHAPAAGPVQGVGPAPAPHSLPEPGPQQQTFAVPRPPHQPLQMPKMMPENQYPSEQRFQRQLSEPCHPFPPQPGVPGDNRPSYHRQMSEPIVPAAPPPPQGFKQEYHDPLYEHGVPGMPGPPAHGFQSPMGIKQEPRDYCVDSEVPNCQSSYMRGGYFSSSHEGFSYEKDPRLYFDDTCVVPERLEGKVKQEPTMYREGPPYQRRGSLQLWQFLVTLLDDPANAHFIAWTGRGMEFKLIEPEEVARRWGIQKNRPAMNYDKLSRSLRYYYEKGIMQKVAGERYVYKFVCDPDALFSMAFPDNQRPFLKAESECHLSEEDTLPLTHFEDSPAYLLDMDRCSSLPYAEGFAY
Summary of the method: as §1

[8] = target: ELF4 (Homo sapiens, UniProt Q99607 1-663)
ELF4, sequence (Q99607 whole entry): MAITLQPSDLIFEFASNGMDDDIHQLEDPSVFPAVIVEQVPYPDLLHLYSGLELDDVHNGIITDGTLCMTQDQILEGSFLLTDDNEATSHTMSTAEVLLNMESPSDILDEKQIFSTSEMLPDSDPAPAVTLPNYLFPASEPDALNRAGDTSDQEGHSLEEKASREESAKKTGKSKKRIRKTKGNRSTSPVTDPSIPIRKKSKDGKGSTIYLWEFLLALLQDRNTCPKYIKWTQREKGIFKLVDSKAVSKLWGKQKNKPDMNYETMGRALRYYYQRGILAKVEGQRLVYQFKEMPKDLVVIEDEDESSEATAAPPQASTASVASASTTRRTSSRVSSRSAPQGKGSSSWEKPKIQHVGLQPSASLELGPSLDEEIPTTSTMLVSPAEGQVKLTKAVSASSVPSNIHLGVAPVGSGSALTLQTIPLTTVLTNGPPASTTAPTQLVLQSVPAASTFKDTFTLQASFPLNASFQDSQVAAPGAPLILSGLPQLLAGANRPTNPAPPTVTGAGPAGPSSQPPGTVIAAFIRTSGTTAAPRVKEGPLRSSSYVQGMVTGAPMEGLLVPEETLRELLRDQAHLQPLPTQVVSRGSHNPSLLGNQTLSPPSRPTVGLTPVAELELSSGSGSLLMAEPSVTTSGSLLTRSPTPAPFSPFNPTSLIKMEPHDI
Summary of the method: as §1

[9] = target: T6, ELK4 (Homo sapiens, UniProt P28324-2 1-405)
T6 sequence: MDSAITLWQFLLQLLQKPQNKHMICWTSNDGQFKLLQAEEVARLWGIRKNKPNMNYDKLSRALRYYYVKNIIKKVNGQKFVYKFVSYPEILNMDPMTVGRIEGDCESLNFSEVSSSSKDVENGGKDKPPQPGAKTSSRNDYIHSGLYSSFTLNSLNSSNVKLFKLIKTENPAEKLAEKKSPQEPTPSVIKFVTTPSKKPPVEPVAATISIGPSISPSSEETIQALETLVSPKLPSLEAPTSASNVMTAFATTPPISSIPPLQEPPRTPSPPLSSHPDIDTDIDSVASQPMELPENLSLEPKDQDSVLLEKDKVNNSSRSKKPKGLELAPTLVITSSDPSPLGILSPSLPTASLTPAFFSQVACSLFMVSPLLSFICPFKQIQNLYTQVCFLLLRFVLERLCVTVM
Summary of the method: as §1

[10] = target: T7, ETV2 (Homo sapiens, UniProt O00321 1-342)
T7 sequence: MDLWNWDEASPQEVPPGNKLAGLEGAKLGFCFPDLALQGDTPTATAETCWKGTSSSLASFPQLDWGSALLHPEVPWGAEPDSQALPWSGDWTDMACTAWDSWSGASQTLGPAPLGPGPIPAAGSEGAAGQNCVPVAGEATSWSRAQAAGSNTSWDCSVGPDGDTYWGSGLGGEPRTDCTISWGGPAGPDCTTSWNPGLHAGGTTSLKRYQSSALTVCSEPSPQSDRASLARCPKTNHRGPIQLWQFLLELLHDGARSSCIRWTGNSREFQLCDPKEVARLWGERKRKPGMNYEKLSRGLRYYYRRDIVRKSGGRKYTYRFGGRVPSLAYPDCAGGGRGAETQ
Summary of the method: as §1

[11] = target: ETV1 (Homo sapiens, UniProt P50549 1-477)
ETV1, sequence (P50549 whole entry): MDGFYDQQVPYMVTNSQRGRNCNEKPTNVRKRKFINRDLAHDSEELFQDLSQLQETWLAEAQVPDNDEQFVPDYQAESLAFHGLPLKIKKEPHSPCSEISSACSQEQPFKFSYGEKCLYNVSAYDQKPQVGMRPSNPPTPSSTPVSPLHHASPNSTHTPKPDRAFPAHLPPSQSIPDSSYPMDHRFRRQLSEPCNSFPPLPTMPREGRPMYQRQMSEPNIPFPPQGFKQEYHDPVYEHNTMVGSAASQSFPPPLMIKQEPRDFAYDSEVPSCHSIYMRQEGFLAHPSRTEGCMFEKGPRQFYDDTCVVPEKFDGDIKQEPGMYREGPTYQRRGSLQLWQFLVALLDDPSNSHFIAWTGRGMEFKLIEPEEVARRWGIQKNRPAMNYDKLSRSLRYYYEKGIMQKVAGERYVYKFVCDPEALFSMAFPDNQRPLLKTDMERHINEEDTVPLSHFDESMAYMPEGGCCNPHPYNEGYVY
Summary of the method: as §1

[12] = target: T8, ERF (Homo sapiens, UniProt P50548 1-548)
T8 sequence: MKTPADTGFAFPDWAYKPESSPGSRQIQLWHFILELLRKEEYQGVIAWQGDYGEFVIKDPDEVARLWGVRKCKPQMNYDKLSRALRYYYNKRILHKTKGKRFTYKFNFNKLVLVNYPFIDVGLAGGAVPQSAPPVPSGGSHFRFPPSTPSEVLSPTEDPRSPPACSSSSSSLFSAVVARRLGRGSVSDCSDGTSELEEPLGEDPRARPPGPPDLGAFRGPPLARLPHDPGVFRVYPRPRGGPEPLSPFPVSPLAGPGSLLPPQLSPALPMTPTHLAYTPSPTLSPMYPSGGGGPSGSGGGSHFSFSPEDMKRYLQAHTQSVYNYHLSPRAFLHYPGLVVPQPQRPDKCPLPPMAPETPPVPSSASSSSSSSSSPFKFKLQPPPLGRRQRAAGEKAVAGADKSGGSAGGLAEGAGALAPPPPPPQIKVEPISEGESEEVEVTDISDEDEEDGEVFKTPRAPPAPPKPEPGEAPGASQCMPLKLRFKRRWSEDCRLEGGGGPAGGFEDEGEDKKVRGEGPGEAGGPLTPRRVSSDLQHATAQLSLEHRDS
Summary of the method: as §1

[13] = target: T9, ETV3L (Homo sapiens, UniProt Q6ZN32 1-361)
T9 sequence: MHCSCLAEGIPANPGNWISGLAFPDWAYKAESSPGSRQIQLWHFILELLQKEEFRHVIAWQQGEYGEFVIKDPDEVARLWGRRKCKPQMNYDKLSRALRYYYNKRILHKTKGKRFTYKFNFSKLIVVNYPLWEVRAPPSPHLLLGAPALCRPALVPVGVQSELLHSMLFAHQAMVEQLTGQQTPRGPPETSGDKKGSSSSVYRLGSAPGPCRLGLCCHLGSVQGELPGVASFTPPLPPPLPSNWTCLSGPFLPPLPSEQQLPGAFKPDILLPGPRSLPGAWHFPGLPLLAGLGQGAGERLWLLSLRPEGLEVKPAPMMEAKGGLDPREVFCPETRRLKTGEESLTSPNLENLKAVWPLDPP
Summary of the method: as §1

[14] = target: T10, ETS2 (Homo sapiens, UniProt P15036 1-469)
T10 sequence: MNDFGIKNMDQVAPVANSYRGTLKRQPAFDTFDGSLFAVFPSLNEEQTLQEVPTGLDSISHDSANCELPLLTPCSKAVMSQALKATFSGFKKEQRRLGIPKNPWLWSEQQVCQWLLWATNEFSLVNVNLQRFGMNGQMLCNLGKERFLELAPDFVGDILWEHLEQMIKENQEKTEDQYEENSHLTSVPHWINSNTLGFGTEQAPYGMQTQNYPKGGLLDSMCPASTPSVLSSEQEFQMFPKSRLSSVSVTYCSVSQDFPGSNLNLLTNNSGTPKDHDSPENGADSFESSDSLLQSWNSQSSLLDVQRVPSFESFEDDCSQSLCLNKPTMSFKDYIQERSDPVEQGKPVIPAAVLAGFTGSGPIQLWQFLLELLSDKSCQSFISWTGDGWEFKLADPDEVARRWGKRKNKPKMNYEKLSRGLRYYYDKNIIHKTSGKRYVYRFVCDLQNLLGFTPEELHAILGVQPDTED
Summary of the method: as §1

[15] = target: T11, SPDEF (Homo sapiens, UniProt O95238 1-335)
T11 sequence: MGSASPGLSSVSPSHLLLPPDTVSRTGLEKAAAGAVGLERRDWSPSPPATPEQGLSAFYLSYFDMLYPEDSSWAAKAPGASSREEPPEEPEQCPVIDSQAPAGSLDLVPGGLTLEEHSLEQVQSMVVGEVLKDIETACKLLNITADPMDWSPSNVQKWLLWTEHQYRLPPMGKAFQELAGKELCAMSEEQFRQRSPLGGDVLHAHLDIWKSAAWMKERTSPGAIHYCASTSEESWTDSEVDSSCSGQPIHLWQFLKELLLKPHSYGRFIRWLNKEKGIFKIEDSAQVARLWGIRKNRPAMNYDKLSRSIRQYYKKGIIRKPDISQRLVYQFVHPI
Summary of the method: as §1

[16] = target: T12, ETV7 (Homo sapiens, UniProt Q9Y603 1-341)
T12 sequence: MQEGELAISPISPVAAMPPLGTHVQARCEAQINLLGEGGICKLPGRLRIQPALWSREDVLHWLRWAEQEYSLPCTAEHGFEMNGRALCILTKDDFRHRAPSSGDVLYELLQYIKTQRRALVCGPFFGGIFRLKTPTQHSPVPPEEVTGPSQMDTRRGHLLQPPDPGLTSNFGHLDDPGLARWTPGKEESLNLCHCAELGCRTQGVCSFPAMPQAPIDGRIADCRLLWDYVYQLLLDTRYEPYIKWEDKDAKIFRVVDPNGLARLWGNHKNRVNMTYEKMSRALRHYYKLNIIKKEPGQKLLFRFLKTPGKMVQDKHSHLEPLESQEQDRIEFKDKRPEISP
Summary of the method: as §1

[17] = target: T13, ETV3 (Homo sapiens, UniProt P41162-2 1-143)
T13 sequence: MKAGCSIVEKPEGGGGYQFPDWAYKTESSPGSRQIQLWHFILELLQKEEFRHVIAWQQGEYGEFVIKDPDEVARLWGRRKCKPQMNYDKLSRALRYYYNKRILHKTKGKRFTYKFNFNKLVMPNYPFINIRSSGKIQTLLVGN
Summary of the method: as §1

[18] = target: ETV6 (Homo sapiens, UniProt P41212 1-452)
ETV6, sequence (P41212 whole entry): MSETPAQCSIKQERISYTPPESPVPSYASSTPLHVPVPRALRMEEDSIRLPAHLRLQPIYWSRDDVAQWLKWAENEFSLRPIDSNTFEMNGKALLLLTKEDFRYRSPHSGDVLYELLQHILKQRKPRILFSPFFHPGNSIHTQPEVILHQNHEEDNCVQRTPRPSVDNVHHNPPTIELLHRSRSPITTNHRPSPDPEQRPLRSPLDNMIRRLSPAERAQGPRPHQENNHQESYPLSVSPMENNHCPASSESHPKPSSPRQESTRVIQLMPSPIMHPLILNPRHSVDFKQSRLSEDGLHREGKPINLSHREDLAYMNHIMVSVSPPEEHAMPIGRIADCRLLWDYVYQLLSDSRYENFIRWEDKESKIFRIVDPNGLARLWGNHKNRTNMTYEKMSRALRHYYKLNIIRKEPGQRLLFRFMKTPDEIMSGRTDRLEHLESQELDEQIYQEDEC
Summary of the method: as §1

## AAGGGC
[1]
  binding signal: 1.02 fold enrichment (6-mer frequency, TF over GST control)
[2]
  binding signal: 1.1 fold enrichment (6-mer frequency, TF over GST control)
[3]
  binding signal: 1.06 fold enrichment (6-mer frequency, TF over GST control)
[4]
  binding signal: 1.06 fold enrichment (6-mer frequency, TF over GST control)
[5]
  binding signal: 1.01 fold enrichment (6-mer frequency, TF over GST control)
[6]
  binding signal: 1.02 fold enrichment (6-mer frequency, TF over GST control)
[7]
  binding signal: 1.06 fold enrichment (6-mer frequency, TF over GST control)
[8]
  binding signal: 1.01 fold enrichment (6-mer frequency, TF over GST control)
[9]
  binding signal: 1.13 fold enrichment (6-mer frequency, TF over GST control)
[10]
  binding signal: 1.06 fold enrichment (6-mer frequency, TF over GST control)
[11]
  binding signal: 1.05 fold enrichment (6-mer frequency, TF over GST control)
[12]
  binding signal: 1.06 fold enrichment (6-mer frequency, TF over GST control)
[13]
  binding signal: 1.05 fold enrichment (6-mer frequency, TF over GST control)
[14]
  binding signal: 1.1 fold enrichment (6-mer frequency, TF over GST control)
[15]
  binding signal: 1.07 fold enrichment (6-mer frequency, TF over GST control)
[16]
  binding signal: 1.05 fold enrichment (6-mer frequency, TF over GST control)
[17]
  binding signal: 1.07 fold enrichment (6-mer frequency, TF over GST control)
[18]
  binding signal: 1.04 fold enrichment (6-mer frequency, TF over GST control)
